The source of these data is PubChem BioAssay.

Assay [1] in a line: viability loss in pontine glioma line – cell-based, SU-DIPG-XIII, MIPE4.0, CellTiter-Glo, qHTS, dose response (AID 1347061; cut-off not given, nearly all actives have AC50 up to about 37 µM;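 also: cells exposed to compound for 48 hours before readout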). Conditions: CellTiter-Glo ATP luminescence.
A short description of assay [2]: viability loss in pontine glioma line – cell-based, SU-DIPG-IV, MIPE4.0, CellTiter-Glo, qHTS, dose response (AID 1347063; cut-off not given, nearly all actives have AC50 up to about 30 µM;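 also: compound exposure lasted 48 hours before the viability readout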). The following applies: CellTiter-Glo ATP luminescence.
Assay [3] can be described thus: growth inhibition of DIPG cells – cell-based, MIPE4.0 library, CellTiter-Glo luminescence, qHTS (AID 1347066; cut-off not given, nearly all actives have AC50 up to about 30 µM;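 also: cells exposed to compound for 48 hours before readout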). Conditions: SU-DIPG-VI viability, CellTiter-Glo ATP luminescence.
The nature of assay [4]: viability loss in pontine glioma line – cell-based, SU-DIPG-XXV, MIPE5.0, CellTiter-Glo, qHTS, dose response (AID 1347065; cut-off not given, nearly all actives have AC50 up to about 26 µM;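 also: cells exposed to compound for 48 hours before ATP readout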). The following applies: CellTiter-Glo ATP luminescence.
The nature of assay [5]: growth inhibition of DIPG cells – cell-based, MIPE5.0 library, qHTS (AID 1347068; cut-off not given, nearly all actives have IC50 up to about 30 µM). Conditions: SU-DIPG-XXV viability.
Assay [6] is described as follows: viability loss with induced miR-34 in A549 – imaging, A549 dox-inducible miR-34, nuclei and caspase counts, primary screen (AID 1347080;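 active = compounds whose cell count with miR-34 switched on is under 0.7 times the count with it off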). Conditions: A549 miR-34 inducible, Hoechst nuclei count, 48 h.
Assay [7] is described as follows: MELAS cybrid and Rieske KO viability enhancers – cell-based, MELAS cybrids, Rieske KO mouse fibroblasts, CellTiter-Glo, primary screen (AID 1508586;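 active = mean z-score across replicates of 1.96 or higher in either the MELAS or the Rieske mutant cell line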;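 also: z relative to plate mean and SD of compound and empty wells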). The following applies: low glucose.
Assay [8] is described as follows: compounds altering HSF1 focus formation in cells – imaging, Selleck Cancer Library (AID 1347162; in the data active = plate-normalised HSF1 focus index below about 0.46). Conditions: human cells, HSF1 nuclear foci imaging, at 10 µM; SSMD: measured here: HSF1 foci SSMD mean; cell count: measured here: cell number; plate-normalised HSF1 focus index: stronger effect = lower value.
A short description of assay [9]: viability loss in pontine glioma line – cell-based, SU-DIPG-XIII, MIPE5.0, CellTiter-Glo, qHTS, dose response (AID 1347064; cut-off not given, nearly all actives have AC50 up to about 23 µM). The following applies: CellTiter-Glo ATP luminescence.
The nature of assay [10]: JHH-DIPG-1 glioma cell viability, MIPE5.0 library, CellTiter-Glo luminescence, qHTS (AID 1347067; cut-off not given, nearly all actives have AC50 up to about 26 µM;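 also: cells exposed to compound for 48 hours before readout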). Conditions: JHH-DIPG-1 glioma viability, CellTiter-Glo ATP luminescence.
Assay [11] can be described thus: drug combination growth inhibition, ovarian cancer – cell-based, oncology-focused library, rucaparib conditional, profiling panel (AID 1508598). The following applies: patient-derived ovarian cancer cells, CellTiter-Glo viability, 144 h, stronger effect = lower value.
Where [12] appears, read: stronger effect = lower value, cell number ratio, induced over uninduced.
Setting [13] is: measured here: relative caspase fold change +Dox/-Dox.
Setting [14] is: measured here: total cells with miR-34 induction, stronger effect = lower value.
The mark [15] stands for this setting: measured here: total cells without miR-34 induction.
Where [16] appears, read: MELAS cybrid survival, CellTiter-Glo 48 h, stronger effect = higher value.
The mark [17] stands for this setting: Rieske KO mouse fibroblast survival, CellTiter-Glo 72 h.

Where “and” joins values, the source holds several entries; their conditions need not be identical. Equal entries are not always repeated. Inconclusive results are not listed. Calls of active or inactive are those of the source.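 The calls were made as follows, unless noted: active = normalized viability below 100% at a tested concentration; inactive = the rest.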

Regarding `Cc1ccc2c(c1)c1c(n2CCc2ccc(C)nc2)CCN(C)C1`, the result in assay [1], in assay [2] and in assay [3] was inactive.
As to `CCOC(=O)c1c(CSc2ccccc2)n(C)c2cc(Br)c(O)c(CN(C)C)c12`, the result in assay [1], in assay [3] and in assay [5] was inactive. The AC50 in assay [4] is 20.9 µM (active). Moreover, the fold change in assay [6] (setting [12]) is 0.89 (inactive); in [6] (setting [13]) it was 0.958. Also, the values for the cell count in assay [6] (setting [14]) and in assay [6] (setting [15]) were 6100 and 6850, respectively. The z-score is -0.35 (inactive) in [7] (setting [16]) and -0.358 in assay [7] (setting [17]).
On to `CC(=O)O[C@@]12CO[C@@H]1C[C@H](O)[C@@]1(C)C(=O)[C@H](O)C3=C(C)[C@@H](OC(=O)C(O)[C@@H](NC(=O)OC(C)(C)C)c4ccccc4)C[C@@](O)([C@@H](OC(=O)c4ccccc4)[C@H]21)C3(C)C` (some centres not stated), for which the result in assay [1], in [2] and in assay [3] was inactive.
For the compound `Cc1c(NC(=O)c2ccc(C(C)(C)C)cc2)cccc1-c1cn(C)c(=O)c(Nc2ccc(C(=O)N3CCOCC3)cc2)n1`, the call in assay [1], in [3] and in assay [5] was inactive. For the same compound, in [2], the AC50 was 10.5 µM (active). For the same compound, the fold change was 1.11 (inactive) in assay [6] (setting [12]) and 0.695 in assay [6] (setting [13]). Moreover, the values for the cell count in assay [6] (setting [14]) and in assay [6] (setting [15]) were 5460 and 4900, respectively. Moreover, the results for the z-score in assay [7] (setting [16]) and in [7] (setting [17]) were -0.54 (inactive) and -0.156, respectively.
For the compound `CC[C@]1(O)C[C@@H]2CN(CCc3c([nH]c4ccccc34)[C@@](C(=O)OC)(c3cc4c(cc3OC)N(C=O)[C@@H]3C45CCN4CC=C[C@](CC)([C@H]45)[C@@H](OC(C)=O)[C@]3(O)C(=O)OC)C2)C1` (some centres not stated), the call in [1] was inactive. Besides, the call in [2] was inactive. Further, in [8], the SSMD was 2.03, the cell count amounted to 6870 and the plate-normalised HSF1 focus index is 1.12 (inactive).
For `O=C(C1CC1)N1CC[C@@H](Cn2c(-c3ccc(-c4ccc5occc5c4)cc3)nc3cnccc32)C1`, the outcome in assay [1], in assay [3] and in assay [5] was inactive. Besides, in assay [4], the AC50 is 18.6 µM (active).
For the compound `CN(C)N=Nc1nc[nH]c1C(N)=O`, the result in assay [1], in assay [2], in [9] and in [10] was inactive. Moreover, the fold change in assay [6] (setting [12]) is 0.887 (inactive) and 0.898 (inactive); in [6] (setting [13]) it was 1.47 and 1.18. Also, the cell count in assay [6] (setting [14]) is 9080 and 7660; in assay [6] (setting [15]) it was 10200 and 8520. Further, the z-score in assay [7] (setting [16]) was -0.353 (inactive) and -0.0151 (inactive); in assay [7] (setting [17]), 0.329 and 0.212. The viability is 107% (inactive) in assay [11] (at 0.000305 µM, OCI-C5x cells, with rucaparib 10 µM, 100% = cells with rucaparib alone); 101% (inactive) in assay [11] (at 0.000305 µM, OCI-C5x cells, without rucaparib); 107% (inactive) in assay [11] (at 0.000305 µM, OCI-P5x cells, with rucaparib 20 µM, 100% = cells with rucaparib alone); 108% (inactive) in assay [11] (at 0.000305 µM, OCI-P5x cells, without rucaparib); 106% (inactive) in assay [11] (at 0.00122 µM, OCI-C5x cells, with rucaparib 10 µM, 100% = cells with rucaparib alone); 108% (inactive) in assay [11] (at 0.00122 µM, OCI-C5x cells, without rucaparib). Besides, the viability is 109% (inactive) in [11] (at 0.00122 µM, OCI-P5x cells, with rucaparib 20 µM, 100% = cells with rucaparib alone); 108% (inactive) in assay [11] (at 0.00122 µM, OCI-P5x cells, without rucaparib); 111% (inactive) in [11] (at 0.00488 µM, OCI-C5x cells, with rucaparib 10 µM, 100% = cells with rucaparib alone); 107% (inactive) in assay [11] (at 0.00488 µM, OCI-C5x cells, without rucaparib); 106% (inactive) in [11] (at 0.00488 µM, OCI-P5x cells, with rucaparib 20 µM, 100% = cells with rucaparib alone); 104% (inactive) in assay [11] (at 0.00488 µM, OCI-P5x cells, without rucaparib). In addition, the viability in assay [11] (at 0.0195 µM, OCI-C5x cells, with rucaparib 10 µM, 100% = cells with rucaparib alone) is 105% (inactive); in [11] (at 0.0195 µM, OCI-C5x cells, without rucaparib) it was 105% (inactive); in [11] (at 0.0195 µM, OCI-P5x cells, with rucaparib 20 µM, 100% = cells with rucaparib alone), 103% (inactive); in [11] (at 0.0195 µM, OCI-P5x cells, without rucaparib), 112% (inactive); in assay [11] (at 0.0781 µM, OCI-C5x cells, with rucaparib 10 µM, 100% = cells with rucaparib alone), 111% (inactive); in assay [11] (at 0.0781 µM, OCI-C5x cells, without rucaparib), 109% (inactive). For the same compound, the viability in assay [11] (at 0.0781 µM, OCI-P5x cells, with rucaparib 20 µM, 100% = cells with rucaparib alone) is 105% (inactive); in assay [11] (at 0.0781 µM, OCI-P5x cells, without rucaparib) it was 110% (inactive); in assay [11] (at 0.313 µM, OCI-C5x cells, with rucaparib 10 µM, 100% = cells with rucaparib alone), 112% (inactive); in assay [11] (at 0.313 µM, OCI-C5x cells, without rucaparib), 109% (inactive); in assay [11] (at 0.313 µM, OCI-P5x cells, with rucaparib 20 µM, 100% = cells with rucaparib alone), 105% (inactive); in assay [11] (at 0.313 µM, OCI-P5x cells, without rucaparib), 110% (inactive). Further, the viability is 116% (inactive) in assay [11] (at 1.25 µM, OCI-C5x cells, with rucaparib 10 µM, 100% = cells with rucaparib alone); 120% (inactive) in assay [11] (at 1.25 µM, OCI-C5x cells, without rucaparib); 104% (inactive) in assay [11] (at 1.25 µM, OCI-P5x cells, with rucaparib 20 µM, 100% = cells with rucaparib alone); 111% (inactive) in [11] (at 1.25 µM, OCI-P5x cells, without rucaparib); 201% (inactive) in assay [11] (at 5 µM, OCI-C5x cells, with rucaparib 10 µM, 100% = cells with rucaparib alone); 164% (inactive) in assay [11] (at 5 µM, OCI-C5x cells, without rucaparib). The viability in assay [11] (at 5 µM, OCI-P5x cells, with rucaparib 20 µM, 100% = cells with rucaparib alone) was 99.7% (active); in [11] (at 5 µM, OCI-P5x cells, without rucaparib) it was 113% (inactive).
